# rCAG binder: r(CAG) repeat RNA binding | TO-PRO-1 dye displacement fluorescence | inhibition, % at 3 µM | hit rate 1.3% among 370,000 | AID 651821;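 active = inhibition above the plate cutoff, the mean of all test compounds on that plate plus 3 SD, cut at about 35% in these data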;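 also: higher means more dye released from RNA so lower well fluorescence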
# aDG glyco up: alpha-DG glycosylation activation; activation, % at 10 µM; hit rate 0.22% among 360,000; Pro5-aDG cells, alpha-DG glycosylation AlphaScreen (IIH6); 0% Pro5, 100% B10-LARGE cell signal;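 active = activation of at least 8% versus controls, or a plate z-score of at least 8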;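 also: Pro5 are CHO cells carrying HIG-tagged alpha-DG that lacks glycosylation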
# APOBEC3A inh: blocks human APOBEC3A ssDNA deamination; P31941; inhibition, % at 20 µM; recombinant A3A, FAM/TAMRA ssDNA deamination fluorescence; AID 493011; hit rate 0.41% among 330,000;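 active = at least 40% inhibition at 20 µM here, with at most 30% in a related deaminase screen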
# Target sequence (P31941 whole entry, looked up): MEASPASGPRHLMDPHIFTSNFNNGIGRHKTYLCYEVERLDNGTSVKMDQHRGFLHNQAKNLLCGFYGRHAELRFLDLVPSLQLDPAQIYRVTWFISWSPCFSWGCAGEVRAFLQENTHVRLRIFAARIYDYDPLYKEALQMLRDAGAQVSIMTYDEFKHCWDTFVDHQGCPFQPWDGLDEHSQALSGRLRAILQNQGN
# PHOSPHO1 inh: inhibitors of human PHOSPHO1 phosphatase; hit rate 1.1% among 290,000; Q8TCT1; AID 1565; inhibition, % at 13.3 µM; recombinant PHOSPHO1, absorbance phosphatase assay; in the data active = inhibition above about 60%
# ALR H2O2 inh: blocks human ALR sulfhydryl oxidase activity. AID 485317. P55789. inhibition, % (concentration not given with the values). hit rate 3.8% among 290,000. purified ALR, DTT oxidation, H2O2 HRP-luminol luminescence;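 active = mean replicate inhibition above about 79%, with every replicate also reaching it, limit read from the data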
# Target sequence (P55789 whole entry, looked up): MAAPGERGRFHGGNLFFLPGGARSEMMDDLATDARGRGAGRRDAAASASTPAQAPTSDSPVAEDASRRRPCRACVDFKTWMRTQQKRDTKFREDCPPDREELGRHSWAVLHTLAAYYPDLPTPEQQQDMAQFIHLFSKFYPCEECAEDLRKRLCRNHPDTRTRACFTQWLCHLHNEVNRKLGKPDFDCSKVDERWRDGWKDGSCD
# A3G deaminase: inhibitors of human APOBEC3G DNA deaminase | AID 493012 | hit rate 0.28% among 330,000 | Q9HC16 | recombinant A3G, ssDNA deamination FAM/TAMRA fluorescence | inhibition, % at 20 µM;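 active = inhibition of at least 40% at 20 µM, with no more than 30% in the related APOBEC3A deaminase screen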
# A number is an active result; i = inactive; nt = not tested or not shown. Sampled rows, rich in hits. Any-hit rate of the full collection: about 5.4%.
SMILES,rCAG binder,aDG glyco up,APOBEC3A inh,PHOSPHO1 inh,ALR H2O2 inh,A3G deaminase
O=C(NC1(C(F)(F)F)Oc2ccc(Cl)cc2O1)N1CCC2(CC1)OCCO2 (stereo not drawn),i,i,i,i,99.2,i
CCCNC(=O)N1CCC2(CC1)OCCO2,i,i,i,61.5,i,i
O=C(O)c1cc(S(=O)(=O)N2CC3CC(C2)c2cccc(=O)n2C3)ccc1F (stereo not drawn),i,nt,nt,nt,nt,nt
CC(C)(C)n1nnnc1C1CN=C(c2ccccc2)c2ccccc2N1 (stereo not drawn),i,nt,nt,nt,nt,nt
O=C(O)CCn1cc(C=C2C(=O)NC(=O)NC2=O)c(-c2ccc(Br)cc2)n1,i,i,i,i,87.2,i
CCOP(=O)(OCC)C(O)c1ccc(OC)c(OC)c1 (stereo not drawn),i,i,i,i,98.8,i
COc1ccc(-n2c(O)c(/C=C3\C=Nc4ccc(Br)cc43)c(=O)[nH]c2=O)c(OC)c1,i,i,i,i,96.9,i
CCCN1CCc2cc(O)cc3c2[C@H]1Cc1ccc(O)c(O)c1-3,i,i,i,nt,98.6,i
CCCCNS(=O)(=O)c1ccc(OCC(=O)N2CCN(Cc3ccc4c(c3)OCO4)CC2)cc1,i,i,i,61.0,i,i
O=c1[nH]c(=O)n(C2CCCCCC2)c(O)c1C=NCc1cccnc1,i,i,i,i,i,i
O=C1NC(=O)C2(Cc3ccccc3N3CCCC32)C(=O)N1c1cccc(Cl)c1 (stereo not drawn),i,i,i,i,i,i
COc1ccccc1-n1c(CNCC2CCCO2)nc2ccccc2c1=O (stereo not drawn),i,i,i,i,i,i
CC(C)CCCn1c(O)c(/C=C2/C=CC=N2)c(=O)[nH]c1=O,i,i,i,i,97.5,i
CCOc1ccc(N2C(=O)/C(=C/c3ccco3)C(=O)NC2=S)cc1,nt,i,i,i,97.7,i
O=c1[nH]c(O)c(N=Nc2ccc(S(=O)(=O)N3CCOCC3)cc2)c(=O)[nH]1,i,i,i,i,i,i
CCC(=O)[C@@H](C)[C@@H](O)[C@H](C)C[C@@H](C)C1OC(=O)C[C@@]2(O)CC=C(C)C(O2)C(C)=CCCC[C@H](O[C@H]2C[C@@H](OC(N)=O)[C@H](O)[C@@H](C)O2)C=C[C@H](C)C[C@H]1C (stereo partly drawn),nt,i,nt,nt,nt,nt
N#Cc1cc(F)c(N2CCNCC2)cc1Cl,i,i,i,i,93.4,i
CN1CCc2cc3c(c4c2C1Cc1ccccc1-4)OCO3 (stereo not drawn),i,i,i,i,i,i
CN1CCN(c2ccc(N)cc2)CC1,i,i,i,i,98.7,i
O=C1C2CCN(CC2)[C@@H]1Cc1ccc2ccccc2c1O,i,i,i,i,81.3,i
CN1CN(c2ccccc2)C2(CCN(CCCSc3ccccc3NC(=O)/C=C/c3ccccc3)CC2)C1=O,i,i,nt,nt,nt,nt
Cc1nc2ccccc2c(=O)n1/N=C/c1cc(Br)cc(Br)c1O,i,i,i,nt,i,i
CC(C)(C)NS(=O)(=O)c1ccc(OCC(=O)N2CCN(Cc3ccccc3)CC2)cc1,i,i,i,60.1,i,i
CC(C)(C)n1nnnc1C(C1CC1)N1CCC2(CC1)C(=O)NCN2c1ccccc1 (stereo not drawn),i,i,nt,nt,nt,nt
FC(F)(F)c1ccc2c(c1)N(CCCN1CCN(CCCl)CC1)c1ccccc1S2,i,i,i,63.9,99.2,i
SMILES,rCAG binder,aDG glyco up,APOBEC3A inh,PHOSPHO1 inh,ALR H2O2 inh,A3G deaminase
COc1ccc(N2C(=O)/C(=C/c3ccc(C)o3)C(=O)NC2=S)c(OC)c1,43.9,i,i,i,i,i
CC1=NN(c2ccccc2)C(=O)/C1=C/c1c(O)[nH]c(=S)[nH]c1=O,i,i,i,86.0,i,i
O=c1[nH]c(=S)[nH]c(O)c1N=Nc1ccc(S(=O)(=O)N2CCOCC2)cc1,i,i,i,i,95.3,i
Nc1ccc(CCN2CCN(c3cccc(C(F)(F)F)c3)CC2)cc1,i,i,i,nt,i,i
CC(=O)N1Cc2cnnn2-c2ccccc2C1(C#N)Cc1ccccc1 (stereo not drawn),i,i,nt,nt,nt,nt
C#CCN(C)[C@H](C)Cc1ccccc1,i,i,i,i,i,i
O=C1NC(=O)N(c2ccccc2)C(=O)/C1=C\c1ccc([N+](=O)[O-])o1,nt,nt,i,62.3,i,i
COc1nc2ccccc2nc1N1CC1,i,i,nt,nt,nt,nt
NS(=O)(=O)c1ccc(-c2ccc(C=C3C(=O)NC(=O)NC3=O)o2)cc1,i,i,i,i,97.5,i
CC(c1ccccc1)n1cc(C(=O)NC2CCCC2)nn1 (stereo not drawn),i,nt,nt,nt,nt,nt
Cc1oc(-c2ccccc2F)nc1CS(=O)CC(=O)N1CCC2(CC1)OCCO2 (stereo not drawn),i,i,i,i,98.9,i
COc1ccc(Cc2cn(C)c(N)n2)cc1,i,nt,nt,nt,nt,nt
O=C(c1ccc(-c2ccccc2)c(F)c1)C1CCCN(CCO)C1 (stereo not drawn),i,i,i,60.1,i,i
CCC(C)NC(=O)c1c(N)n(CC2CCCO2)c2nc3ccccc3nc12 (stereo not drawn),i,i,i,i,i,i
CSC1=NP(=S)(SC)N2CCCC2=C1C#N (stereo not drawn),i,i,i,i,i,i
CC1CCCC(C)N1/N=C/c1c[nH]c2ccc(Br)cc12 (stereo not drawn),i,i,i,i,98.6,i
COC(=O)C1=C(c2ccc(OCc3ccccc3)cc2)C[C@@H]2CC[C@H]1N2C(=O)NCc1ccccc1C(F)(F)F,i,i,nt,nt,nt,nt
CCOC(=O)CC[C@@H]1CC[C@]2(CCCN(Cc3ccccn3)C2)O1,i,nt,nt,nt,nt,nt
CN1CCc2cc(O)cc3c2[C@H]1Cc1ccc(O)c(O)c1-3,i,i,i,nt,98.5,i
CCOC(=O)C(c1c(O)c2ccccc2oc1=O)c1c(O)c2ccccc2oc1=O,i,i,nt,nt,nt,nt
CNC(=O)Oc1cc2c(cc1C(C)(C)C)CCC2,i,i,nt,nt,nt,nt
CCOC(=O)CC[C@@H]1CC[C@]2(CCCN(Cc3ccncc3)C2)O1,i,nt,nt,nt,nt,nt
Cc1ccccc1-n1c(O)c(C=Nc2ccc(N(C)C)cc2)c(=O)[nH]c1=O,i,i,i,i,92.5,i
NC1=C([N+](=O)[O-])C(c2ccc3c(c2)OCO3)c2c(c3ccccc3oc2=O)O1 (stereo not drawn),i,nt,i,i,i,i
O=C(O)CCCc1ccc(N(CCCl)CCCl)cc1,i,i,i,i,98.7,i
SMILES,rCAG binder,aDG glyco up,APOBEC3A inh,PHOSPHO1 inh,ALR H2O2 inh,A3G deaminase
C/C(O)=C(\C#N)C(=O)Nc1cc(Br)ccc1Br,i,i,i,nt,96.8,i
O=C(Cc1ccc(N(CCCl)CCCl)cc1)NC(Cc1ccc(Cl)cc1)C(=O)O (stereo not drawn),i,i,i,i,98.4,i
O=C(NCCN1CCC2(CC1)C(=O)NCN2c1ccccc1)c1ccc(F)c(F)c1,i,nt,nt,nt,nt,nt
O=[N+]([O-])c1ccc(C(c2ccc([N+](=O)[O-])cc2)c2ccc([N+](=O)[O-])cc2)cc1,i,i,nt,nt,nt,nt
NNC(=O)c1ccc(O)cc1,i,i,i,nt,95.3,i
COc1ccc(N2C(=O)/C(=C/c3ccc(OC)c(OC)c3)C(=O)NC2=S)cc1,i,i,i,i,i,i
COc1ccc2c(c1OC)C(=O)OC2c1c(O)n(C2CCCCC2)c(=O)[nH]c1=O (stereo not drawn),i,i,i,i,95.8,i
COC(=O)[C@@]1(O)c2c(oc3cccc(O)c3c2=O)C=C[C@H]1O,i,nt,nt,nt,nt,nt

# Screening results as filed in PubChem.
